This is an account of results in PubChem BioAssay AID686979 (National Center for Advancing Translational Sciences (NCATS), 2013).

About 50,000 (12%) of roughly 420,000 compounds were called active. Another 26% or so got no clear call; they are omitted. Calls follow the shape of the dose curve; as a rule, active = well fitted inhibition curve with a large enough effect; inconclusive = small, poorly fitted or top-dose-only effect; inactive = flat fitted curve, though single readings scatter. The entries come from a sample that favours actives as a whole. Where a call stands in place of a potency, no number is given.
Potency is read from the fitted curve at half-maximal effect.

The assay is described as follows: qHTS for Inhibitors of human tyrosyl-DNA phosphodiesterase 1 (TDP1): qHTS in cells in presence of CPT. Also: nearly all actives have a fitted effect of over 55% in size. To be noted: chicken DT40 Tdp1-/-;hTDP1 cells + 20 nM CPT, ATP luminescence, 48 h; series mostly up to 46.2 µM. In a few lines: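 Cell growth measured by CellTiter-Glo luminescence after a minimum 48 h, 37 C compound exposure with 20 nM CPT in Tdp1-knockout DT40 cells stably expressing hTDP1, seeded 400/well; qHTS titration format.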
A general note: Quantitative high-throughput screening tests each substance at several concentrations.
In the case of `N#CC(Cc1cc2ccccc2n1S(=O)(=O)c1ccccc1)OCc1ccccc1` (stereo not drawn), the Potency entry was “inactive”.

For the compound `O=C1CCCCC1C(=O)c1ccccc1` (stereo not drawn), the Potency entry was “inactive”.

As to `CC(=O)Nc1ccc(NC(=O)COc2ccc(-c3ccccc3)cc2)cc1`, the Potency result is “inactive”.

In the case of `Cc1cc(NC(=O)CSc2nc(C(C)C)nc3sc4c(c23)CCC(C)C4)no1` (stereo not drawn), the Potency was 18.4 µM (active).

With `Cn1c(SCC(=O)NC2CCCCC2)nnc1-c1cc2ccccc2o1`, the Potency result was “inactive”.

Take `CCC(Cc1ccccc1)NC(=O)C1CCCCC1` (stereo not drawn): the Potency result was “inactive”.

Consider `O=C(CN(c1cc(C(F)(F)F)ccc1Cl)S(=O)(=O)c1ccccc1)NCc1cccnc1`, for which the Potency was 20.6 µM (active).

For `Cc1ccc(C(NC(=O)C2CCN(CCOc3ccc(Cl)cc3Cl)CC2)c2ccccn2)cc1` (stereo not drawn), the Potency is 25.9 µM (active).

Consider `Cc1ccc(Cl)cc1NC(=O)CN1CCN(S(=O)(=O)N2CCOCC2)CC1`, for which the Potency entry was “inactive”.

As to `CC(C)(C)C(=O)Nc1c(Br)c(C2CC2)nn1-c1ccccc1`, the Potency entry was “inactive”.

As for `CC1CN(C(=O)CCC(=O)NCc2cccnc2)c2ccccc2O1` (stereo not drawn), the Potency result was “inactive”.

For the compound `CCOc1cc(/C=N/NC(=O)CN2CCCCC2)ccc1O`, the Potency result is “inactive”.

For `Cc1ccccc1S(=O)(=O)NC(=O)C1(C)CCN1C(=O)C1(c2ccc(Cl)cc2)CC1` (stereo not drawn), the Potency result was “inactive”.

Consider `CC(C)=CCc1ccc(O)c(=O)cc1C(C)C`, for which the Potency is 20.6 µM (active).

As to `CCn1c(C)c(C)c2cc(C(=O)NCCc3cc(OC)ccc3OC)ccc21`, the Potency is 20.6 µM (active).

Take `C[n+]1ccc(/C=C/c2c[nH]c3ccccc23)cc1`: the Potency was 1.03 µM (active).

As for `Cc1ccc(/C=C/C(=O)OCC(=O)Nc2cccnc2Cl)cc1`, the Potency entry was “inactive”.

`CC1(C)CCc2cc(S(=O)(=O)N3CCN(c4nc(-c5cccs5)nc5ccccc45)CC3)ccc2O1`: the Potency result was “inactive”.

Take `COc1cc(C)c(C)cc1S(=O)(=O)N1CCCc2ccccc21`: the Potency is 16.4 µM (active).

Consider `O=C(O)CC1S/C(=N\N=C/c2ccccc2O)N(c2ccc(O)cc2)C1=O` (stereo not drawn), for which the Potency entry is “inactive”.

For the compound `Cc1ccccc1NC(=O)Cn1c(=O)n(CC2CCCO2)c(=O)c2ccccc21` (stereo not drawn), the Potency entry is “inactive”.

For `CC(OC(=O)CN1C(=O)COc2ccccc21)C(=O)NCc1ccc(F)cc1` (stereo not drawn), the Potency entry is “inactive”.

Turning to `Cc1cccn2c(=O)c(C(=O)NC(C)c3ccccc3)cnc12` (stereo not drawn), the Potency result is “inactive”.

Turning to `O=C1CCc2cc(S(=O)(=O)Nc3ccc(C(F)(F)F)cc3)cc3c2N1CC3`, the Potency entry is “inactive”.

For the compound `CSc1nnc(C2CCCN(CC(=O)Nc3ccccc3N3CCOCC3)C2)n1C(C)C` (stereo not drawn), the Potency entry is “inactive”.

`O=C(NC(Cc1ccccc1)C(=O)N1CCCC(C(F)(F)F)C1)c1ccccc1` (stereo not drawn): the Potency result was “inactive”.

For the compound `CCOc1cc(C)ccc1OCc1nnc(SCC(=O)Nc2cccc(C(=O)O)c2)n1-c1ccccc1`, the Potency entry was “inactive”.

On to `O=C(Nc1cc(F)ccc1F)c1ccc2c(=O)n3c(nc2c1)CCC3`, for which the Potency entry was “inactive”.

On to `Cc1ccc(S(=O)(=O)N(C)c2ccc(OCC(=O)OCc3ccc(C#N)cc3)cc2)cc1`, for which the Potency entry is “inactive”.

Take `C[C@H](NC(=O)c1nc[nH]c1C(=O)NCC(=O)OC(C)(C)C)c1ccccc1`: the Potency result is “inactive”.

As for `CCOC(=O)c1cccc(NC(=O)CCn2nnc3ccccc32)c1`, the Potency entry is “inactive”.

For `O=C(CSc1ncn[nH]1)Nc1ccc(Br)cc1Br`, the Potency result is “inactive”.

On to `O=c1cc(CO)oc(CN2CCC(Cc3ccccc3)CC2)c1O`, for which the Potency entry was “inactive”.

Turning to `Cc1cccc(NC(=O)c2ccc(COc3ccccc3[N+](=O)[O-])o2)n1`, the Potency result is “inactive”.

With `COc1cc(C(=O)Nc2ccc(-n3c(C)nc4ccccc4c3=O)cc2)cc(OC)c1OC`, the Potency is 16.4 µM (active).

Take `CCN(Cc1ccccc1)C(=O)CCS(=O)(=O)c1ccc2c(c1)oc(=O)n2C`: the Potency entry was “inactive”.

With `CCOc1ccc(N2CC(C(=O)NCc3ccccn3)CC2=O)cc1` (stereo not drawn), the Potency result was “inactive”.

As for `COc1ccccc1CNC(=O)C1CCN(C(=O)[C@@H]2Cc3ccccc3CN2)CC1`, the Potency result is “inactive”.

Take `CN1C(C(=O)NCC2CC2)CC2Cn3c(nc4ccccc43)C21` (stereo not drawn): the Potency entry is “inactive”.

On to `CCC1(C)COC(c2ccc(OC)c(OC)c2)OC1` (stereo not drawn), for which the Potency result was “inactive”.

With `CC(Sc1ncnc2c1cnn2-c1ccccc1)C(=O)Nc1ccc(N2CCOCC2)cc1` (stereo not drawn), the Potency entry was “inactive”.

Turning to `Cc1ccc(NC(=S)NC2CCCC2)cc1`, the Potency result was “inactive”.

As to `O=S(=O)(c1ccc(NC(=S)NN=C(C2CC2)C2CC2)cc1)N1CCOCC1`, the Potency result was “inactive”.

As for `COc1ccc(Nc2cc(C(=O)NCCCN(C)c3ccccc3)c3ccccc3n2)c(OC)c1`, the Potency was 13 µM (active).

With `CCOc1ccc2[nH]c(=S)sc2c1`, the Potency is 18.4 µM (active).

Turning to `COCCNc1ncnc2c1ncn2[C@H]1CN(CCN2CCOCC2)C[C@@H](CO)O1`, the Potency result is “inactive”.

As for `CCOc1ccc(CCNC(=O)Cn2nc(CC)n3c(cc4sc(CC)cc43)c2=O)cc1OCC`, the Potency was 16.4 µM (active).

Take `COC(=O)CCCC1=CC2=CC(=O)C(C)(OC(=O)c3cccs3)C(=O)C2=CN1c1cccc(C#N)c1` (stereo not drawn): the Potency entry was “inactive”.

`CC(=C/c1ccccc1)/C=N/NC(=O)c1cc(C)oc1C`: the Potency result was “inactive”.

Take `O=C(c1ccc2c(=O)n(Cc3ccco3)c(=S)[nH]c2c1)N1CCCC1`: the Potency entry was “inactive”.

Regarding `C=CCN1CCN(c2ccncc2S(=O)(=O)N2CCN(C)CC2)CC1`, the Potency entry was “inactive”.

Consider `COc1ccc(CCNC(=S)N2CCN(S(=O)(=O)c3ccc(Cl)cc3)CC2)cc1`, for which the Potency result was “inactive”.

For `O=C(c1c(F)cccc1Cl)N1CCN(c2ccccn2)CC1`, the Potency entry is “inactive”.

As to `COc1ccc(N2CCN(C(=O)c3ccc(N4CCCCS4(=O)=O)cc3)CC2)cc1`, the Potency entry is “inactive”.

Take `CC(=O)NCC(=O)NC1CCCc2c1cnn2-c1ccccc1F` (stereo not drawn): the Potency entry was “inactive”.

With `Cc1ccc(NC(=S)NCc2ccccc2Cl)c(C)c1`, the Potency is 23.1 µM (active).

Consider `COc1ccc(C(=O)COC(=O)c2ccc3ccccc3n2)cc1`, for which the Potency was 20.6 µM (active).

Turning to `O=C(CC1Oc2ccccc2NC1=O)NCCCN1CCN(Cc2ccccc2)CC1` (stereo not drawn), the Potency entry was “inactive”.

With `c1ccc(NCc2cccc3ccccc23)nc1`, the Potency entry is “inactive”.

In the case of `COc1cc2c(cc1NC(=O)COC(=O)/C=C/c1ccccc1)oc1ccccc12`, the Potency was 20.6 µM (active).

As for `Cc1ccc(CNC(=O)Cc2cn(C)c3ccccc23)cc1`, the Potency entry was “inactive”.

In the case of `COc1ccc(NC(=S)N2CCCC(CO)C2)c(OC)c1` (stereo not drawn), the Potency entry was “inactive”.

Consider `Cc1ccnc(NS(=O)(=O)c2ccc(NC(=O)c3ccc(S(=O)(=O)N(C)C)cc3)cc2)n1`, for which the Potency entry is “inactive”.

For the compound `CCCCN(C(=O)c1ccc(C)o1)c1c(N)n(CCCC)c(=O)[nH]c1=O`, the Potency entry was “inactive”.

For the compound `Cc1ccc2nsnc2c1NC(=O)c1ccccc1[N+](=O)[O-]`, the Potency result is “inactive”.

Turning to `COc1ccc(N2CCN(C(=O)c3cn(C)c4ccc(S(=O)(=O)N5CCOCC5)cc4c3=O)CC2)cc1`, the Potency result was “inactive”.

Turning to `COc1ccc(CN2CC[C@H]3C=CC[C@@H](C(=O)N4CCOCC4)[C@H]3C2=O)cc1OC`, the Potency result is “inactive”.

Regarding `COc1ccc(CNC(=O)C2CCCC2)cc1`, the Potency entry was “inactive”.

`OCCN1CCN(CCO)C1=S`: the Potency result is “inactive”.

`CCNc1c(NS(=O)(=O)c2ccc(C3CCCCC3)cc2)c(=O)oc2ccccc12`: the Potency is 18.4 µM (active).

Take `CCc1c(Nc2ccccc2C)nc(N)[nH]c1=O`: the Potency result is “inactive”.

In the case of `CSC1=NCCN1C(=O)Cc1cccc2ccccc12`, the Potency entry is “inactive”.

In the case of `CC1CC(C)CN(C/C=C/c2ccccc2[N+](=O)[O-])C1` (stereo not drawn), the Potency result was “inactive”.

Consider `CC1(C)C2CC=C(/C=N/NC(=O)C3CC3)C1C2` (stereo not drawn), for which the Potency entry is “inactive”.

Take `COc1ccc(C2OCC3(CO2)SC(=O)NC3=O)cc1OC` (stereo not drawn): the Potency result is “inactive”.

Consider `CCOc1ccc(S(=O)(=O)NCCCn2ccnc2)cc1NC(C)=O`, for which the Potency result was “inactive”.

As to `CC1(C)NC(=O)N(CC(=O)Nc2cc(C(F)(F)F)cc(C(F)(F)F)c2)C1=O`, the Potency result was “inactive”.

In the case of `Cc1ccc(-n2nc3c(=O)n(C(C)C(=O)NCc4ccc5c(c4)OCO5)nc(C)c3c2C)cc1` (stereo not drawn), the Potency was 18.4 µM (active).

With `CCOC(=O)N1CCN(C(=O)C2CCCN(c3ncnc4c3sc3cccc(F)c34)C2)CC1` (stereo not drawn), the Potency entry is “inactive”.

In the case of `Cc1noc(C)c1NC(=O)Nc1ccc2c(c1)C(=O)N([C@H](C)CO)C[C@H](C)[C@@H](CN(C)C(=O)Nc1ccccc1)O2`, the Potency entry is “inactive”.

As to `CCOc1ccc(C(=O)Nc2cc(Cl)ccc2-n2cncn2)cc1OC`, the Potency entry is “inactive”.

Consider `CCCn1c(N)c(C(=O)CSc2nnc3n2CCCCC3)c(=O)[nH]c1=O`, for which the Potency result was “inactive”.

As to `CCCn1c(N)c(C(=O)CSc2nnc(-c3cccnc3)n2-c2ccc(C)cc2C)c(=O)[nH]c1=O`, the Potency entry is “inactive”.

With `COc1ccc(Nc2ccc([N+](=O)[O-])cn2)cn1`, the Potency result is “inactive”.

Take `Cc1ccc(C(=O)Nc2c(C(=O)NC(C)(C)C)oc3ccccc23)cc1`: the Potency was 20.6 µM (active).

With `COc1ccc(Cl)cc1C=CC=Nc1ccc(S(N)(=O)=O)cc1`, the Potency is 18.4 µM (active).

As to `Cc1ccc(NC(=O)CN(C)C(=O)c2ccc(Br)o2)cc1`, the Potency result was “inactive”.

On to `COc1ccc(S(=O)(=O)NCCc2c[nH]c3ccccc23)cc1OC`, for which the Potency result was “inactive”.

With `CCCn1c2ccccc2c2cnn(CC(=O)NCCCOC(C)C)c(=O)c21`, the Potency is 23.1 µM (active).

Turning to `CC(C)c1ccc(NC(=O)C2CCCN(S(=O)(=O)c3cccnc3)C2)cc1` (stereo not drawn), the Potency is 16.4 µM (active).

Regarding `COc1ccc(OC)c(NC(=O)CSc2nc(-c3ccccc3)cc(=O)[nH]2)c1`, the Potency entry is “inactive”.

On to `Cc1ccc(F)cc1S(=O)(=O)Nc1cccc(C(=O)N2CCCC(C(N)=O)C2)c1` (stereo not drawn), for which the Potency entry was “inactive”.

Consider `O=S(=O)(NCCc1csc(-c2ccccc2)n1)c1cccnc1`, for which the Potency entry was “inactive”.

Regarding `C#CC(C)(C)NC(=O)CSc1nc2c(c(=O)n(C)c(=O)n2C)n1CCCC`, the Potency entry is “inactive”.

In the case of `CCOC(=O)c1cc(-c2ccc(OC)c(S(=O)(=O)Nc3ccc(OC)cc3OC)c2)on1`, the Potency result was “inactive”.

On to `FC(F)(F)c1cccc(Cc2noc(CN3CCC(N4CCCCC4)CC3)n2)c1`, for which the Potency result is “inactive”.

As for `CCc1ccccc1NC(=O)c1cc(-c2ccc3c(c2)OCO3)on1`, the Potency entry is “inactive”.

Regarding `COc1ccc(-n2c(SCC(=O)NCc3cccs3)nnc2-c2ccoc2C)cc1`, the Potency entry is “inactive”.

As for `Cc1ccc(-c2cc(C(=O)Oc3ccccc3Cl)no2)cc1C`, the Potency result is “inactive”.

For the compound `Cc1cc(-c2ccc(C)c(S(=O)(=O)Nc3ccc(S(N)(=O)=O)cc3)c2)on1`, the Potency entry was “inactive”.

As to `COc1ccccc1CNC(=O)COn1nnc2ccc(S(=O)(=O)N3CCOCC3)cc21`, the Potency result was “inactive”.

For the compound `CC(C)N(C(=O)Cn1cc(S(=O)(=O)CC(=O)N2CCOCC2)c2ccccc21)C(C)C`, the Potency entry was “inactive”.

Take `O=C(Nc1ccc(OCC(=O)N2CCOCC2)cc1)c1cc(F)c(F)cc1Cl`: the Potency result was “inactive”.
